# Experimental data published in the supplement of paper PMC11417369.
# Whole data set: some 25,000 sequences, median “ln(normalized median fluorescence intensity)” near 9.3, cut for the highest 2% near 10. Shown is part of a subset that was picked to be rich in the highest values.
# Test system: PF3D7_0420300 AP2 domain 1 (GST-tagged)
# Assay: gcPBM binding intensity (ln(normalized median fluorescence intensity)); higher = stronger DNA binding
# In short: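 For binding intensity, the highest Masliner-normalised natural-log median intensity across replicate spots of either probe orientation was taken. Protein bound to the array was stained with Alexa488 anti-GST antibody and scanned at 488 nm. The protein, GST-tagged P. falciparum DNA-binding domains from E. coli at about 25 μg on average, had been applied for 1 h to an Agilent 4 × 180k array of primer-extended double-stranded 36-bp intergenic genomic probes and negative controls.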
row,Sequence,gcPBM binding intensity (ln)
1,AATTATCAGGAATGATGTACTGAAATAAAAAAAAAA [XGTACX_site3280],9.11
2,GGATATAACAAACACACACACACATATATATATATT [CACACA_site4141],10.2
3,CAGTTGGAAGGAAAGTGTACATAAAAAAAAATATAA [XGTACX_site8784],9.09
4,AAATAGAAAAAATATACACACACTTATTAAATAAAA [CACACA_site3313],9.86
5,AATACTCAAAAGAATCGTACAAACAACACTCCCACG [XGTACX_site7564],9.4
6,GGCCCAACTTCTTCTGACGAAAACGTAAATTGTGTG [XGTACX_negctrl_site533],9.22
7,ATGATCATAAAACACACACACAAAAAAAAAAAAAAA [CACACA_site1805],9.51
8,CAAAAGAAGGTAAACACACACACACGCATACAAAAA [CACACA_site7724],10.1
9,TGATATTTTATTATTAAAATATATACATATATATAT [CACACA_negctrl_site1456],9.26
10,AAGGATATAACATACACACACACACCCATATATATA [CACACA_site4142],10.3
11,CATACATACAAACACACACACATATATATACATACA [CACACA_site852],10.2
12,ACAAATAAATAAAAAACACACACAAATAAATAAATA [CACACA_site8708],10.1
13,TATTATCTCTTATGAACACACATTTTTATTTTCAAA [CACACA_site3353],9.31
14,TTTATTTATTAATACACACACACACGCCCACAAAAT [CACACA_site6253],10.2
15,GTTAATCACCATGTGGTGCATATAAGGGCATATTAT [GTGCAC_site9748],9.22
16,TATAACAAATAAAAATGTACATATATATAATATATA [XGTACX_site6173],9.38
17,AAAATTCATAAATACACACACGCACATATATATATA [CACACA_site4227],9.88
18,CATGCAATATTAAACACACACTCATATAGCACAATA [CACACA_site6182],9.73
19,ATGTATATGTCTATATGTACTTATATTTTATTTTTT [XGTACX_site5902],9.37
20,AGATTTAAATATCATACACACTTTATATATAATACA [CACACA_site4688],9.35
21,ATATATATTTTATACGCATGTAATTATTATGTGGTC [TGCATGCA_site45],9.29
22,AATATATAAGTGTTGTGTACTAAAGTATTTTCCTAT [XGTACX_site1622],9.5

row,Sequence,gcPBM binding intensity (ln)
1,AAAAAAATACAAATATGTACACATATATATTTAAAA [XGTACX_site4729],9
2,AATACAATTTTTAACACACACACAATAATACAGATA [CACACA_site4823],10.2
3,AATAGAAAAAAAAAATGTACACATATAAAAGCATAT [XGTACX_site6306],9.77
4,TTTATATAATTTTAATGTACATATATATATATAAAT [XGTACX_site4381],8.98
5,TTAACAAATGGACACACACACACACCCAAAAAAAAA [CACACA_site4443],9.91
6,AGCATCATTTTACACACATGCAAATGTAAAATAGGA [TGCATGCA_site460],9.43
7,ATAAAATATTTTTGAACATGCAGGTAAAAAATAAAA [TGCATGCA_site1019],9.27
8,AATATGTCTTAAAAAAGTACATAAATTTTAACTTCA [XGTACX_site6670],8.84
9,ACAAAAAAAAACGTGGTGCATTAATAATATTGTATA [GTGCAC_site9469],9.43
10,TATAGATACATATACACACACACACCGACATATATA [CACACA_site9138],10.3
11,CTATATGTATAAAGTTGTACAGTTTTTCAAAGTTAA [XGTACX_site6652],9.03
12,CATAAAATATAAAACACACACACATATATTTATATA [CACACA_site6247],10
13,GTATTCTACAGACACATACACACATATATATATATA [CACACA_site3427],9.7
14,AAAGAAATGAAATATACACACATACATATATACATA [CACACA_site9335],9.81
15,AAAAAAAAAAAACACACACACACATACACATACATA [CACACA_site2858],10.2
16,CATACACATAGACACACACACATATATACCTATATA [CACACA_site6644],10.1
17,ACATAAAAATTATGCACACTTAATAAAGCGAAATGT [CACACA_site3183],9.45
18,TTTTTTTTAATATTTTACATTGTCTGTTAACAAATA [CACACA_negctrl_site599],9.14
19,TAAATTTTAATATGCACACAAAATGTTATATTAAAA [CACACA_site4366],9.11
20,CTAGCAAATACATACACACACACACCCATACATATA [CACACA_site3496],10.3
21,AGAAATATCTAATTGTGTACTCAAGAAAAAGTTACG [XGTACX_site372],9.29
22,ATAATATAGAAACACACACACATATATATATACATT [CACACA_site555],10.2
